Measured values from PubChem BioAssay AID463173 (ICCB-Longwood Screening Facility, Harvard Medical School, 2010).
Out of some 52,000 compounds screened, about 1,700 (3.3%) were called active. The list comes from a sample in which actives are over-represented; it also holds similar structures and randomly drawn compounds. A number with no mark means an inactive call. No stated cut-off is given here; in the data, active means survival mostly below about 52% (no sharp cut-off); inactive means mostly above about 56%.

System: Wild type
Test: S. aureus survival, RN4220 and DeltatarO strains – OD600, teichoic acid synthesis inhibitors, primary screen (AID 463173)
Conditions: S. aureus RN4220 wild type/DeltatarO growth, OD600, 18 h, stronger effect = lower value, screened at 18.75 µg/mL (by protocol)

SMILES	survival
CS(=O)(=O)c1ccc(-c2nnc(NC(=O)c3ccc4c(c3)OCCO4)o2)cc1	75%
CCCCCN1C(C(=O)c2ccccc2)=C(OC(=O)CC)c2ccccc2S1(=O)=O	-4% (active)
COc1ccc(NS(=O)(=O)c2ccc3[nH]c4c(c3c2)CCCC4)c(OC)c1	99%
Cc1ccc(Sc2c(C)nn(C(=O)c3ccc(Br)cc3)c2C)cc1	13% (active)
Cc1ccc(C)c(S(=O)(=O)NCC(c2ccc(N(C)C)cc2)N2CCOCC2)c1 (stereo not given)	73%
O=C(CSc1nc(=O)n(Cc2ccco2)c2c1CCC2)Nc1ccccc1C(F)(F)F	138%
O=C(CC1N=C2c3ccccc3N=C(SCC(=O)Nc3ccccc3F)N2C1=O)NCc1cccs1 (stereo not given)	73%
Cc1ccc(-c2nc3ccccn3c2Nc2ccc3c(c2)OCCO3)o1	62%
CC(=O)c1c(C)oc2ccc(NS(=O)(=O)c3ccc(C(C)C)cc3)cc12	86%
COc1ccc(NC(=O)c2c(NC(=O)COc3ccccc3)sc3c2CCC(C(C)(C)C)C3)cc1 (stereo not given)	77%
CC(C)OC(=O)CSc1nnc(CNc2ccc(F)cc2)n1C1CCCCC1	108%
CC1(C)CC(=O)c2cc(C(=O)Nc3ccc(Br)cc3)c(=O)n(-c3ccc(Cl)cc3)c2C1	74%
O=C(Cn1c(=O)n(Cc2ccco2)c(=O)c2sc3ccccc3c21)Nc1ccc(F)cc1F	84%
COc1ccc(-c2noc(COc3cc(C)c(Br)c(C)c3)n2)cc1OC	80%
CCOc1ccccc1NC(=O)C(NS(=O)(=O)c1ccc2c(c1)CCC(=O)N2)c1ccccc1 (stereo not given)	76%
CCCCN(C)CCNC(=O)Cn1ncc2c([nH]c3ccccc32)c1=O	0% (active)
O=C1CCSc2ccc(S(=O)(=O)Nc3ccc(Cl)c(C(F)(F)F)c3)cc2N1	81%
CCCCNc1cc(N2CCN(C3CCCCC3)CC2)c2noc3c2c1C(=O)c1ccccc1-3	-1% (active)
Cc1ccc(NC(=O)c2cnn3c(C(F)F)cc(-c4ccccc4)nc23)cc1F	86%
Cc1ccc(-n2ncc3c(N4CCN(c5ccccc5)CC4)ncnc32)cc1C	69%
CC1CCC(Nc2nc3c(-c4ccc(Cl)cc4)nnn3c3ccccc23)CC1 (stereo not given)	25%
Cc1ccc2oc3c(c(=O)c2c1)C(c1ccccc1F)N(CCCN1CCOCC1)C3=O (stereo not given)	71%
O=S(=O)(NCc1ccc(F)cc1)c1ccc2[nH]c3c(c2c1)CCCC3	-3% (active)

SMILES	survival
CCc1ccc(-n2nc(C)c3c(C(=O)Nc4cccc(C(F)(F)F)c4)cc(C)nc32)cc1	-3% (active)
O=C(NCCO)C(=O)NCC(c1ccc2c(c1)OCO2)N1CCOCC1 (stereo not given)	59%
Cc1cccc(S(=O)(=O)c2cn(Cc3ccccc3)c3cc(N4CCCCC4C)c(F)cc3c2=O)c1 (stereo not given)	71%
Cc1cc(C)n(-c2nc3ccccc3nc2N2CCN(c3cccc(C)c3C)CC2)n1	-1% (active)
CCOc1ccc(NC(=O)CSc2nnc3c(C)cc4ccccc4n23)cc1	132%
O=S(=O)(c1ccc(Cl)cc1)c1nc(-c2ccccc2Br)oc1NCc1ccccc1	96%
COc1ccc(-c2cn3c(n2)sc2cc(C(=O)Nc4c(C)cccc4C)ccc23)cc1	83%
CC1CCCN(CCCNC(=O)c2cc(Sc3ccc(F)cc3)nc3ccccc23)C1 (stereo not given)	14% (active)
Cn1cnc2c(=O)oc3ccc(S(=O)(=O)N4CCN(c5ccccc5)CC4)cc3c21	87%
Cc1ccnc(NC(=O)c2c(C)oc3ncn(CC(C)C)c(=O)c23)c1	69%
COc1ccc(CNC(=O)Cn2nc3c(cc2=O)CCCC3)cc1	64%
COc1ccc(-n2ncc3c2ncn2nc(-c4ccc(Cl)cc4Cl)nc32)cc1	92%
CCOC(=O)c1c(NC(=O)c2noc3c2CC(C(C)(C)C)CC3)sc2c1CCCC2 (stereo not given)	88%
COc1ccc(C(=O)c2cn(CC(=O)Nc3cc(C)ccc3C)c3nc(C)ccc3c2=O)cc1	146%
O=C(CSc1nc(-c2ccccc2F)nc2cc(=O)[nH]n12)Nc1cccc(C(F)(F)F)c1	69%
NS(=O)(=O)c1cccc(S(N)(=O)=O)c1	117%
CC1(C)CC(NC(=O)NCc2ccc3c(c2)OCO3)CC(C)(CNC(=O)NCc2ccc3c(c2)OCO3)C1 (stereo not given)	117%
CCCCCn1c(NCc2ccccc2OC)nc2ccccc21	-5% (active)
CCCCn1cnc2cc(NCc3ccccc3Cl)ccc21	-16% (active)
CCOC(=O)c1cccc(NS(=O)(=O)c2c(C)nc3sc(C)cn3c2=O)c1	81%
COc1ccc(Cc2nc3ccccc3n2Cc2ccccc2C)cc1	1% (active)
CCCn1c(-c2cccc(Br)c2)nc2ccccc21	3% (active)
COc1ccc(Cn2nnc3c(=O)[nH]c(C4CCN(C(=O)c5ccc(C)cc5)CC4)nc32)cc1OC	53%

SMILES	survival
CCOC(=O)c1ccc(NC(=O)CC2C(=O)N(c3ccccc3)C(=O)N2Cc2ccc(C)cc2)cc1 (stereo not given)	58%
C#CCSc1nc(-c2ccccc2)cc(-c2ccccc2)c1C#N	70%
COc1ccc(OCC(=O)N(Cc2cccs2)c2ccc(OC)cc2)cc1	85%
O=c1[nH]cc(COCC(F)(F)C(F)F)c(=O)[nH]1	111%
Cc1c(Cl)cccc1NC(=O)Nc1nnc(N(C)C2CCCCC2)s1	111%
O=C(c1ccc2c(c1)N(Cc1ccccc1)C(=O)c1ccccc1S2(=O)=O)N1CCc2ccccc21	87%
CCn1ccc2cc(S(=O)(=O)N3CCC(C(=O)NCC(C)c4ccccc4)CC3)ccc21 (stereo not given)	87%
CCN(C(=O)Cn1nc(Cc2ccncc2)c2ccccc2c1=O)c1ccc(OC)cc1	74%
Cc1cc(C)c(OCC(=O)Nc2cccc(-c3nc4ncccc4o3)c2)c(Br)c1	4% (active)
COc1cccc(-n2c(=O)c3c(C)c(C(=O)N(C)C)sc3n(Cc3cccc(C)c3)c2=O)c1	10% (active)
Cn1c(SCC(=O)c2ccc(F)cc2)nnc1-c1ccccc1Br	74%
CCc1ccc(OCc2nc(-c3ccc(OC)c(OC)c3)no2)c(Br)c1	38%
COc1ccc(CNCCNC(=O)c2cccs2)c(OC)c1OC	108%
COc1ccc(CNC(=O)Cn2ncc3c([nH]c4ccccc43)c2=O)cc1	63%
Cc1ccc(NC(=O)Cn2c(=O)n(CCC(=O)N3CCc4ccccc4C3)c(=O)c3ccccc32)c(C)c1	79%
CN(Cc1ccccc1)S(=O)(=O)c1ccc(F)c(C(=O)Nc2ccccc2C(F)(F)F)c1	-6% (active)
CCn1c(Cc2ccccc2)nnc1SCC(=O)N1CCCCC1C (stereo not given)	116%
COCCn1c(C)nnc1SCC1CCCO1 (stereo not given)	127%
COc1ccc(OCC(=O)NCCO)cc1	116%
Cc1nc(N2CCCC2)c2c(C(=O)N3CCN(c4cc(Cl)ccc4C)CC3)c(C)oc2n1	99%
CCN(CC)C(=O)c1sc(NC(C)=O)c(C(=O)OC)c1C	108%
COCCN1C(=O)c2[nH]nc(-c3ccccc3O)c2C1c1ccc(OCc2ccccc2)c(OC)c1 (stereo not given)	43%
COc1ccc(Nc2ncnc3c2nc2n3CCCC2)cc1Cl	59%

SMILES	survival
COc1ccc(NC(=O)CSc2ncc3c(n2)-c2cc(Cl)ccc2N(Cc2ccccc2F)S3(=O)=O)cc1	65%
CCOC(=O)C1CCC(CN(Cc2ccc(Cl)cc2)S(=O)(=O)c2cc(Cl)cc(Cl)c2)CC1 (stereo not given)	59%
CCCOc1cccc(C2c3c(-c4ccccc4O)n[nH]c3C(=O)N2Cc2ccco2)c1 (stereo not given)	11% (active)
CCOC(=O)c1c(Oc2ccc(OC)cc2)nnc(-c2ccccc2)c1-c1ccccc1	91%
CC1CCN(CC(=O)N2CCN(c3ccccc3)CC2)CC1	106%
CCCCN(C(=O)c1cccs1)c1nnc(-c2cc(OC)cc(OC)c2)s1	116%
C#CCNC(=O)NC1CCCN(S(=O)(=O)c2ccc(C)cc2)C1 (stereo not given)	112%
Cc1cccc(-c2nc(SCCCOc3ccccc3Cl)n3[nH]c(=O)cc3n2)c1	65%
CCN(CC)C(=O)C(C(F)(F)F)C(F)(F)F	103%
COC(=O)c1cc2sc(C)cc2n1Cc1cccc(OC)c1	0% (active)
CC(=O)c1cccc(NC(=O)Cn2c(=O)c(CNc3ccc(C)cc3)cc3cc4c(cc32)OCCO4)c1	77%
CCn1c(SCc2ccccc2)nnc1C1CCCCC1	106%
CCC1CCCCN1CCCNC(=O)c1[nH]c2ccccc2c1Sc1ccc(Cl)cc1 (stereo not given)	-1% (active)
O=C1CC(c2ccccc2)Cc2[nH]c(=O)c(C(=O)Nc3ccc(F)cc3)cc21 (stereo not given)	75%
COC(=O)c1cccnc1-n1c(=O)c2cccnc2n(CC(=O)Nc2ccccc2F)c1=O	84%
O=C(CSC1=Nc2ccccc2N=C(c2ccc(F)cc2)C1)NCc1ccc(F)cc1	83%
O=C(Nc1ccc(Br)cc1)Nc1nc2c(s1)CCCCCC2	82%
CCCCN(CCCNC(=O)c1c(C)oc2nc[nH]c(=O)c12)Cc1ccccc1	71%
CCOc1ccc(-c2nc(SCC(=O)NC3CCCC3)c(-c3ccccc3)[nH]2)cc1OC	73%
C/C(=N\NC(N)N)C1CCCCCCCCCCC1	-1% (active)
Cc1ccc(CN2CCCN(CC(=O)Nc3ccc(C)cc3C)S2(=O)=O)cc1	85%
